# BoNT F protease – blocks Botulinum neurotoxin F light chain protease; 0.22% of 360,000 active; inhibition, % at 10 µM; Multiplex microsphere protease cleavage assay, flow cytometry; in the data active means inhibition above about 35%, passing the limit was not always enough; inconclusive means no clear call, values can overlap the other calls; further: plate controls were buffer without enzyme for full effect and enzyme alone for no effect
# BoNT A protease – inhibitors of Botulinum neurotoxin A light chain protease. multiplex microsphere protease substrate cleavage, flow cytometry. inhibition, % at 10 µM. 0.17% of 360,000 active; further: plate controls were buffer without enzyme for full effect and enzyme alone for no effect
# Anthrax LF prot – blocks Bacillus anthracis lethal factor protease; inhibition, % at 10 µM; AID 588501; 0.12% of 360,000 active; multiplex microsphere protease cleavage assay, LF; P15917; further: plate controls were buffer without enzyme for full effect and enzyme alone for no effect
# BJeLR viability – kills HRASV12-expressing BJeLR cells. 0.17% of 300,000 active. BJeLR (HRASV12) viability, CellTiter-Glo ATP luminescence, 48 h. inhibition, % (concentration not given with the values); in the data active means inhibition above about 50%; inconclusive means no clear call, values can overlap the other calls
# SARS 3CLpro inh – SARS-CoV 3CLpro protease inhibition; inhibition, % at 6 µM; 0.14% of 290,000 active; P0C6X7; recombinant SARS-CoV 3CLpro, quenched FRET peptide cleavage; in the data active means inhibition above about 12%
# Autofluor counter – counter-screen for toxin protease inhibitors: compound fluorescence. compound autofluorescence counterscreen, microsphere flow cytometry; active compounds read high. fluorescence intensity (test concentration not listed). 3.1% of 360,000 active. AID 624483; in the data active means fluorescence intensity above about 16000; inconclusive means no clear call, values can overlap the other calls
# * marks the source's active call; other numbers are inactive results; ? = inconclusive; . = no result shown. The list is not random: actives were taken first. Their share in the collection is about 3.6%. Unless noted, no stated cut-off is given here; in the data, active means inhibition above about 30%; inconclusive means no clear call, values can overlap the other calls; inactive means below that.
SMILES,BoNT F protease,BoNT A protease,Anthrax LF prot,BJeLR viability,SARS 3CLpro inh,Autofluor counter
CC(C)C(CCNC(=O)CN1C(=O)c2ccccc2C1=O)c1ccco1 (stereo unspecified),-3.1,0.6,1.1,7.4,1.1,5593
Cc1ccc(C)c(OC(C)C(=O)Nc2ccc(S(=O)(=O)Nc3nccs3)cc2)c1 (stereo unspecified),0.8,-2.8,-1.2,6.1,-3.2,5552
Cc1ccc(NC2CCCN(C(=O)CCC3=NNC(=O)CC3)C2)cc1C (stereo unspecified),6.3,1.7,-3.2,3.5,-1.1,4055
CCN(CC)c1ccc2cc(C(C)=O)c(=O)oc2c1,1.0,3.1,0.6,4.3,-4.2,4680
Cc1cn2c(nc(=O)c3cccnc32)s1,-10.9,-0.8,-1.2,6.9,-2.1,1971
CCC(=O)N1CCN(c2cc(N3CCCC3)c(F)cc2[N+](=O)[O-])CC1,-0.8,-0.2,-1.8,3.5,.,3967
CC(C)(C)C(=O)Nc1ccccc1C(=O)Nc1cccnc1,11.7,0.9,0.2,-2.5,-1.6,2323
CC(=O)c1ccc(CCCCc2ccc(C(C)=O)cc2)cc1,5.4,0.3,-7.7,.,.,3594
O=C(COC(=O)CCN1C(=O)/C(=C\C=C\c2ccccc2)SC1=S)Nc1cc(F)ccc1F,10.7,41.6*,19.7,3.0,2.1,4972
Cc1ccc(N2CC(C(=O)OCC(=O)C(C)(C)C)CC2=O)cc1 (stereo unspecified),-1.6,0.0,-4.0,1.7,5.4,23049*
CN(Cc1cccs1)C(=O)C1CC(=O)N(Cc2ccccc2)C1 (stereo unspecified),-5.5,-1.7,-5.2,5.0,.,6440
COCCNC(=O)c1cc(-c2cccnc2)nc2ccc(Br)cc12,1.0,0.7,-0.8,-4.8,2.6,23362*
COc1cc(OC)cc(C(=O)Nc2cc(C)nn2-c2ccccc2)c1,5.5,1.9,7.9,-6.7,-3.4,3732
COc1ccc(CCNC(=O)c2ccccc2SC)cc1,-2.0,-0.5,-1.2,7.4,1.4,4512
CC(C)(C)NC(=O)c1ccc2c(c1)N(CC(=O)N1CCN(c3ccc(F)cc3)CC1)C(=O)C(C)(C)O2,4.4,0.9,-2.4,-10.7,0.1,16213*
CCn1c(=O)n(CC(=O)N2CC(C)CC(C)C2)c(=O)c2ccccc21 (stereo unspecified),0.4,-0.4,-3.3,-5.0,-1.5,20034*
O=C(Oc1ccc2c(c1)OCO2)c1cc2c(s1)CCC2,53.7*,2.1,-0.6,1.2,-2.9,3933
CC(C)Cn1c(-c2csc3ccccc23)n[nH]c1=S,12.9,1.8,2.1,-10.6,5.6,10325
CCCOC(=S)N/C(=N\S(=O)(=O)c1ccccc1)c1ccccc1,-0.5,-0.6,-3.2,-1.4,1.3,23253*
O=C(Nn1cnnc1)c1cc2cc(Br)ccc2oc1=O,-2.6,-0.7,-2.6,-4.2,0.7,23909*
CCOC(=O)CC(=O)CSc1nc(N)c(C#N)c(-c2ccc(Cl)cc2)c1C#N,-3.8,-2.2,-3.9,-0.1,2.9,16851*
Cc1cc(C(=O)N2CCN(c3ncccn3)CC2)c(C)o1,-3.4,-3.5,-0.8,10.7,3.0,21168*
CC(C)CNC(=O)C1C2C=CC(C2)C1C(=O)O (stereo unspecified),-1.5,?,2.8,10.2,4.7,20356*
C=CCn1c(SCc2ccccc2C#N)nnc1-c1ccccc1O,5.6,2.5,-0.3,4.8,-2.7,21434*
CNC(=O)/C(C#N)=C/c1ccc(OCCOc2ccccc2)cc1,9.5,-5.0,-8.2,-2.0,5.2,3757
SMILES,BoNT F protease,BoNT A protease,Anthrax LF prot,BJeLR viability,SARS 3CLpro inh,Autofluor counter
O=C1CC(=O)N(c2cccc(Br)c2)C(=O)N1,8.7,-2.1,-7.7,-17.8,-3.4,3790
CCOC(=O)c1cc(NC(=O)C2C3CCC(O3)C2C(=O)O)cc(C(=O)OCC)c1 (stereo unspecified),0.5,-1.3,1.9,14.3,3.9,23079*
NCCc1nnc(SCC(N)=O)o1,2.0,-1.2,-9.2,-7.3,-4.2,10327
O=C(C1COc2ccccc2O1)N1CCCC1 (stereo unspecified),-3.8,?,-1.0,-2.7,7.4,20678*
O=C(O)c1cc(NN=C2CCN(Cc3ccccc3)CC2)ccc1Cl,41.8*,6.6,-5.3,-3.0,5.3,6123
OC(Cn1c2ccccc2c2ccccc21)C[n+]1cccc2ccccc21 (stereo unspecified),-19.4,?,-2.9,0.6,1.0,20032*
CSc1ncnc2[nH]ccc12,0.5,0.1,-4.6,.,.,3515
CCCCNC(=O)CC(C(=O)N1CCc2ccccc21)n1ccnc1 (stereo unspecified),3.6,-0.4,2.0,-7.5,-1.6,8295
CC(C)COc1ccc(-c2nnc(-c3ccncc3)o2)cc1,-10.9,-4.1,-2.5,11.9,-3.9,17655*
O=C(c1ccccc1Cl)N1CCc2ccccc2C1,-7.4,-5.2,-2.4,-12.0,-5.1,17580*
Cc1cc(C(=O)N2CCN(c3ccccc3Cl)CC2)c(C)o1,6.2,1.5,5.0,.,.,3680
Clc1ccc(Cl)c(-c2ccc(/C=N/c3ncn[nH]3)o2)c1,1.2,?,-12.3,-1.3,-3.4,22627*
O=C1CCCC(O)=C1C1C2=C(CCCC2=O)Oc2ccccc21 (stereo unspecified),4.7,?,-1.0,-4.8,-0.5,21293*
O=C(CCSc1nccn1Cc1ccccc1)N1CCOCC1,6.9,6.0,-5.7,4.4,-3.0,20488*
Cc1cc(=O)[nH]c(SCc2cccc3cccnc23)n1,2.3,-1.9,-1.4,.,-1.6,4247
O=C(c1cc([N+](=O)[O-])ccc1N1CCOCC1)N1CCN(c2ccccc2)CC1,2.6,0.7,-3.1,56.2*,-1.0,6322
O=c1[nH]c(=O)n(Cc2ccco2)c2c1C(C(F)(F)F)(C(F)(F)F)N=C(C1CCCCC1)N2,2.3,2.3,-14.8,-8.3,1.3,20476*
CCCC(=O)N1CCN(c2ccc([N+](=O)[O-])c(NC(C)c3ccccc3)c2)CC1 (stereo unspecified),-3.9,-1.1,-3.4,1.4,2.6,16602*
COc1ccc(NC(=O)N(C)C[C@H]2Oc3ccc(NS(=O)(=O)c4c(C)noc4C)cc3C(=O)N([C@H](C)CO)C[C@@H]2C)cc1,-1.3,-0.1,-3.3,.,.,4143
COc1cccc(C(=O)Nc2c(F)c(F)c(F)c(F)c2F)c1,-4.7,-1.7,0.6,-14.8,-3.3,20193*
CN(C)c1ccc(/C=C/C(=O)c2cccc(Br)c2)cc1,83.7*,40.0*,34.7*,6.1,-3.6,33462*
CCOC(=O)C1=C(CSc2nccn2C)NC(=O)NC1c1ccc2c(c1)OCO2 (stereo unspecified),-0.8,-0.2,-1.1,-2.9,-4.8,2739
CC1Cc2ccccc2N1C(=O)CSc1nnc(Cc2ccccc2)n1CCc1ccccc1 (stereo unspecified),0.3,0.1,-4.1,5.0,2.4,3165
